PubChem BioAssay AID2562 (National Center for Advancing Translational Sciences (NCATS), 2010)
Inconclusive results are not listed. Where a call stands in place of a potency, no number is given. Calls of active or inactive are those of the source. The call rests on the fitted dose curve; in most records, active means well fitted curve in the direction sought with a large enough effect; inconclusive means small, poorly fitted or top-dose-only effect, or effect the other way, or another doubt; inactive means no such curve, though single readings can be large or run the other way.

Target: Pyruvate kinase PKLR (Homo sapiens) (UniProt P30613)
Sequence (P30613 whole entry, looked up): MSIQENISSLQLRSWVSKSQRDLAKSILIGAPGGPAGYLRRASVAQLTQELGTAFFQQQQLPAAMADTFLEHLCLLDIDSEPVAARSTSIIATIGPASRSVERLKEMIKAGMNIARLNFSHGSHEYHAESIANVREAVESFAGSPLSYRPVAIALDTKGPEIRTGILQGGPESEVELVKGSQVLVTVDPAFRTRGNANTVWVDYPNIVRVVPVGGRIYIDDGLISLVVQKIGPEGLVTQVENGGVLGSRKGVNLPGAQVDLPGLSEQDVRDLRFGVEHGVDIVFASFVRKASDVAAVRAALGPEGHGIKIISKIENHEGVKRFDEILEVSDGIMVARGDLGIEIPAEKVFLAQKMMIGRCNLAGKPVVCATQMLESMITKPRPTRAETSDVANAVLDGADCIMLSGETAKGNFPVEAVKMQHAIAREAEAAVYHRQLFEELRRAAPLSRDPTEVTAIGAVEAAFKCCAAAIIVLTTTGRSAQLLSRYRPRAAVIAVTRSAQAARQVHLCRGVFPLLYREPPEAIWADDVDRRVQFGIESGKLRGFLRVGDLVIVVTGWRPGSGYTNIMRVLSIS
Assay: Secondary LDH Assay for Activators of Human Reticulocyte Pyruvate Kinase: for Probe SAR
Conditions: purified hPK-R, LDH-coupled NADH fluorescence kinetic; series mostly up to 58.4 µM
From the text: NIH Chemical Genomics Center [NCGC] Wael M. Rabeh, Lyudmila Nedyalkova and Hee-Wan Park [Structural Genomics Consortium, 100 College St. Toronto, Ontario, Canada] NCGC Assay Overview: Human pyruvate kinase reticulocyte (hPK-R) enzyme was supplied as a highly purified (>95% pure) preparation from Structural Genomics Consortium in Toronto (Ontario, Canada) and a secondary assay was used to evaluate compounds. This assay couples the formation of pyruvate from hPK-R using lactate dehydrogenase (LDH) and NADH. The depletion of NADH is followed in a fluorescent-based kinetic assay that follows the formation of pyruvate to lactate, as catalyzed LDH. Pyruvate kinase substrates, PEP and ADP, were present in the assay at 0.1 mM and 4 mM respectively. In this kinetic assay initial rates were determined by following the fluorescence of NADH depletion.
NCGC Assay Protocol Summary: Three uL of substrate mix (final concentration, 50 mM Tris-Cl pH 8.0, 200 mM KCl, 15 mM MgCl2, 0.1 mM PEP, 4.0 mM ADP, and 0.2 mM NADH) was dispensed into black-solid 1536 well plates. 23 nL of compounds were delivered by a pin tool and 1 uL of enzyme mix (final concentrations, 10 nM hPK-R and 1 uM of LDH) was added. Plates were immediately placed in ViewLux (Perkin Elmer) and NADH fluorescence was determined at 30 second exposure intervals for between 3 and 6 minutes. Data were normalized to the uninhibited and EC100 activation using known activators such as fructose-bis-phosphate.

Which Potency does the source give for `Cc1ccc(NS(=O)(=O)c2ccc3c(c2)CCN(C(=O)C(F)(F)F)C3)cc1C` here?
Its Potency is “inactive”.

Which Potency does the source give for `CSc1cc2c(s1)c1cnn(Cc3cccc(O)c3)c(=O)c1n2C` here?
Its Potency is 259 nM (active).

How did the Potency turn out when `O=C1CCc2cc(S(=O)(=O)Nc3ccc4c(c3)OCCO4)ccc2N1` was run?
Its Potency is “inactive”.

For `Cc1ccc2nc(-c3cccs3)c(Nc3ccccc3)n2c1`, which Potency is on record?
Its Potency is “inactive”.

Which Potency does the source give for `Cc1ccc(NS(=O)(=O)c2cc3c(cc2/C=C/c2ccccc2)NC(=O)CO3)cc1C` here?
Its Potency is “inactive”.

How did the Potency turn out when `CC(=O)Nc1cccc(S(=O)(=O)Nc2ccc(C)c(C)c2)c1` was run?
The Potency was “inactive”.

How did the Potency turn out when `O=S1(=O)N=C(Oc2ccccc2Cl)c2ccccc21` was run?
Its Potency is “inactive”.

With `O=C1c2ccccc2C(=O)N1c1ccncc1` as the molecule, how does the Potency read?
Its Potency is “inactive”.

`Cc1ccc(NS(=O)(=O)c2ccc(F)cc2)cc1C` was tested. Which Potency did it give?
The Potency was “inactive”.

Which Potency does the source give for `CSc1cc2c(s1)c1cnn(Cc3cccc(N)c3)c(=O)c1n2C` here?
The Potency was “inactive”.

How did the Potency turn out when `Cc1ccc(NS(=O)(=O)c2ccc3c(c2)C(Cl)(Cl)C(=O)N3)cc1C` was run?
Its Potency is “inactive”.

For `COc1ccccc1N1C(=O)c2ccccc2C1=O`, which Potency is on record?
Its Potency is “inactive”.

Which Potency does the source give for `O=C1CCc2cc(S(=O)(=O)Nc3ccccn3)ccc2N1` here?
Its Potency is “inactive”.

With `O=C1CCc2cc(S(=O)(=O)Nc3ccc(F)cc3)ccc2N1` as the molecule, how does the Potency read?
Its Potency is “inactive”.

With `Cc1ccc(NS(=O)(=O)c2cc3c(cc2-c2ccsc2)NC(=O)CO3)cc1C` as the molecule, how does the Potency read?
Its Potency is “inactive”.

With `O=C1c2ccccc2C(=O)N1c1cccc(O)c1` as the molecule, how does the Potency read?
The Potency was “inactive”.

For `O=C1c2ccccc2C(=O)N1Cc1ccccn1`, which Potency is on record?
The Potency was “inactive”.

For `Cc1ccc(NS(=O)(=O)c2cc3c(cc2Cl)NC(=O)CO3)cc1C`, which Potency is on record?
Its Potency is “inactive”.

Which Potency does the source give for `Cc1ccc(NS(=O)(=O)c2ccc3c(c2)n(C)c(=O)n3C)cc1C` here?
The Potency was “inactive”.

How did the Potency turn out when `Cc1ccc(NS(=O)(=O)c2ccc3c(c2)CC(=O)N3)cc1C` was run?
Its Potency is “inactive”.

`O=S1(=O)N=C(Oc2ccccc2)c2ccccc21` was tested. Which Potency did it give?
The Potency was “inactive”.

How did the Potency turn out when `O=C1c2ccccc2C(=O)N1Cc1cccnc1` was run?
Its Potency is “inactive”.

With `Cc1ccc(NS(=O)(=O)c2cc3c(cc2C)OCC(=O)N3)cc1C` as the molecule, how does the Potency read?
Its Potency is “inactive”.

With `Cc1ccc(NS(=O)(=O)c2ccc(-c3ccccc3)cc2)cc1C` as the molecule, how does the Potency read?
The Potency was “inactive”.

How did the Potency turn out when `Cc1ccc2nc(-c3ccc(C)o3)c(Nc3ccc4c(c3)OCO4)n2c1` was run?
Its Potency is “inactive”.

With `O=C1c2ccccc2C(=O)N1c1ccccn1` as the molecule, how does the Potency read?
Its Potency is “inactive”.

How did the Potency turn out when `Cc1ccc(NS(=O)(=O)c2ccc3c(c2)CCC(=O)N3)cc1C` was run?
The Potency was “inactive”.

With `Cc1ccc2nc(-c3ccc(C)o3)c(NC3CCCC3)n2c1` as the molecule, how does the Potency read?
Its Potency is “inactive”.

How did the Potency turn out when `Cc1ccc(NS(=O)(=O)c2cc3c(cc2Br)NC(=O)CO3)cc1C` was run?
Its Potency is “inactive”.

With `CC(=O)N1CCCc2cc(S(=O)(=O)Nc3ccc(C)c(C)c3)ccc21` as the molecule, how does the Potency read?
The Potency was “inactive”.

`O=C1c2ccccc2C(=O)N1c1cccc2cnccc12` was tested. Which Potency did it give?
Its Potency is “inactive”.

`O=C1CCc2cc(S(=O)(=O)Nc3ccncc3)ccc2N1` was tested. Which Potency did it give?
Its Potency is “inactive”.

`COc1cccc(OC2=NS(=O)(=O)c3ccccc32)c1` was tested. Which Potency did it give?
Its Potency is “inactive”.

With `Cc1ccccc1NS(=O)(=O)c1ccc2c(c1)CCC(=O)N2` as the molecule, how does the Potency read?
The Potency was “inactive”.

`O=C1c2ccccc2C(=O)N1c1cccc(Cl)c1` was tested. Which Potency did it give?
Its Potency is “inactive”.

For `O=C1c2ccccc2C(=O)N1Cc1ccncc1`, which Potency is on record?
The Potency was “inactive”.

How did the Potency turn out when `O=C1CCc2cc(S(=O)(=O)Nc3cccc(Cl)c3)ccc2N1` was run?
The Potency was “inactive”.

How did the Potency turn out when `Cc1ccc(NS(=O)(=O)c2ccc3c(c2)N(C)CCO3)cc1C` was run?
Its Potency is “inactive”.

`CC(=O)Nc1ccc(S(=O)(=O)Nc2ccc(C)c(C)c2)cc1` was tested. Which Potency did it give?
The Potency was “inactive”.

With `COc1cccc(Cn2ncc3c4sc(S(C)=O)cc4n(C)c3c2=O)c1` (stereo not given) as the molecule, how does the Potency read?
The Potency was “inactive”.
